# Reference: the supplement of paper PMC11417369
# Over roughly 25,000 sequences, “ln(normalized median fluorescence intensity)” has its median near 6.7; the highest 2% begin near 10. Only a selection was taken, and the highest values are over-represented in it overall.
# Test system: PfHDP1 homeodomain (GST-tagged)
# Assay: gcPBM binding intensity (ln(normalized median fluorescence intensity)); higher = stronger DNA binding
# How it was run: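 Binding intensity is the highest Masliner-normalised natural-log median intensity over replicate spots in either probe orientation. To obtain it, GST-tagged P. falciparum DNA-binding domains made in E. coli were incubated for 1 h on an Agilent 4 × 180k array of primer-extended double-stranded 36-bp intergenic genomic probes plus negative controls. Detection used Alexa488 anti-GST antibody with scanning at 488 nm.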
row,Sequence,gcPBM binding intensity (ln)
1,TTCAAAATAAAAAATTCACACACATATATATATATA [CACACA_site8653],9.22
2,AATGCTATCATTAATGCACACATTTAAACTTAATAT [CACACA_site5878],10.6
3,TTTATTATACAAAATTGTACTTTATAATTTTATGTA [XGTACX_site5846],6.31
4,AGTAGGCATATTGGTTGTACAAAAAAATTATGCACC [XGTACX_site8925],10.6
5,AAAAAATATATTTGCACACTCAAAAAAAAAAAAAAA [CACACA_site859],10.3
6,TTAATTTTATTTTTTTGTACACATAAATATTATAAA [XGTACX_site4680],6.62
7,TATATTAAACTTTGCACACATAATTTAACTACAAAG [CACACA_site3441],10.5
8,TCAACAAATAAACTTTGTACATATATACAAAATATA [XGTACX_site4447],6.27
9,TTAGTAAATACATTTGCACACATTATTTTTTAACAT [CACACA_site5448],10.7
10,ATTTTTGTAATTATTTGTACACATTTATTTATGTGT [XGTACX_site1864],6.76
11,ATATAATTACATTGATGTACACGAAATGATTAACAT [XGTACX_site5183],6.43
12,CGCGAACATACATACACACACATATTTATATAGGTA [CACACA_site6241],6.69
13,ATATACATATATATGGGTACATATATTAATATATAT [XGTACX_site8358],6.74
14,TGTATGTTTGGGTGCACACATAAATATTATATATAG [CACACA_site3397],10.2
15,AAAATTAAAAATAACACACACATATTTATATTTATA [CACACA_site7329],6.24
16,TTATTTACTTATTGCACACATATAAAATATATTTAT [CACACA_site3101],10.7
17,CTATTTAAAATTTGAACACACATTATTTATTTTAAA [CACACA_site3114],6.41
18,AATATAAATAAAAACACACACACACCCATATATATA [CACACA_site2267],7.13
19,CTTATTTTGTTATAAGTGCATTTTTTAAAATTTCTT,8.33
20,GAACAATATATTTGCACACAAAAAATATATATTTAT [CACACA_site3317],10.7
21,ATCAACATCTAACATTGTACATGTGATGTGTAAAAG [XGTACX_site547],6.69
22,TATAATATAATTAAAAGTACTTAAAAAAGAATGAAA [XGTACX_site1157],6.99
23,TTTAATTTTCGGTGTGCACACAACTATGAGTTTTTA [CACACA_site3034],11.2

row,Sequence,gcPBM binding intensity (ln)
1,CCTATTTATATATACACACACATATATAAATAAATA [CACACA_site2991],6.95
2,TTTTATATAAATATCACACACACACGCATGTTTTAA [CACACA_site6187],6.71
3,GCACCAAAAAAAAGACGTACAGTTATATTAAAATAG [XGTACX_site8926],6.7
4,ATAAAAAAATTAAATACATGCACATATACACATACA [TGCATGCA_site129],8.6
5,TTGCATTAATTTATGTGTACATATAAATTTTTATTT [XGTACX_site3060],6.94
6,AAAAAAAAAAAACACACACACACACCCATATATAAA [CACACA_site1170],6.79
7,ATAAATACATATGTGTGTACACATTATATATATATA [XGTACX_site1486],9.17
8,GTCTCCTTTATTTTTGGTACAGATAAGATAAAAGGA [XGTACX_site1591],6.46
9,TATTTATTTTTTTGCACACATATTTTACATTTTAAT [CACACA_site3181],10.8
10,TTTCTATATGGATTTGCACACATAAAAATGCTTATA [CACACA_site8751],10.2
11,ATATCAAACTAGAATGTGCGCATGCATTCAAGTTTT,6.54
12,TAGTATAATATGAACACACACACACGCACAAAAAAA [CACACA_site7035],7.3
13,ATATTATATATATAGGTGCGAGTATTTTATAAATAT [GTGCAC_site9889],6.93
14,GTGGACGAAATAGTTGTAAATTTATGTGCAAACCTC [XGTACX_negctrl_site564],11.2
15,TTATTTGAACAATATGCACACATTTTATTTATTTTA [CACACA_site3420],10.1
16,TTGTTCTTTTGAAAGGTGCAAAAGAAAAATAATTAA,9.53
17,TAATTACCATATGGTACACACATATATATATGTATA [CACACA_site3487],7.02
18,TATATATATATGTGCACACATATATAATATGTATAA [CACACA_site715],10.1
19,ATATTTATAAATTGCACACAAATAATAACATTCTAT [CACACA_site2357],10.4
20,AAAATTATAAATCTTGCACACAAAAAAAATAATAAA [CACACA_site8771],8.27
21,TATATATAATTTTATACATGCACATATTATATATAT [TGCATGCA_site1036],8.4
22,TATATATTTTTATGCACACACAAAGAAAATTTTCCT [CACACA_site2863],10.8
23,TAATTATGCAGACACACACACACACCCAACTAAAAA [CACACA_site2569],7

row,Sequence,gcPBM binding intensity (ln)
1,AACAACTATTAATTTACACACATGTATATATTTTAC [CACACA_site3116],6.82
2,TTTAATTTGATAGACACATGCACACGTGCAATACTT [TGCATGCA_site777],10.9
3,ATGTAGAAGTAATGCACACATATGTATTTATATATA [CACACA_site5391],10.9
4,AATAATATTTATTTTTGTACATATGTGCATTATAAA [XGTACX_site3682],11.2
5,ATAATATTTTAATGCACACACACAAAAAAAAAAAAA [CACACA_site2891],9.96
6,AAAAAAAAGAAAGAAAGTACAAATTATAAAATGAAC [XGTACX_site860],6.62
7,CCACAAGTATATAGTAGTACAATTTTTTTCTCTTTA [XGTACX_site4403],6.12
8,CATATAAATATTTGTGCACACAATTATTAATAATTA [CACACA_site3884],11.2
9,TCCAATTCTTTATTTTGTACACATTATGTGCATATG [XGTACX_site6290],10.9
10,AAAAAAAAAAAAAGGTGTACATGCAAAATAAATTCT [XGTACX_site4592],6.48
11,AAGTGCATATTATTCACACATAATAATTGTATACCT [CACACA_site5965],10.5
12,TGTAATCAAAAAAATAGTACATAAATTGTGTATACT [XGTACX_site5908],6.57
13,TATACCAGTTTTAAAAGTACTTGTGCATAAAAAATA [XGTACX_site4794],11
14,ACTAGACAAAATATAATGCACACTATTATTTTTATT [CACACA_site2726],10.6
15,TATAAACCTTTTTGCACGCACACAAAAAAAAAATAA [CACACA_site168],9.61
16,ATATAATATATATATTGTACATATATTTATAAGCAT [XGTACX_site3726],6.5
17,ATTATATATATATATACACACACACCCTAAAAATAT [CACACA_site8463],7.22
18,ATAATTATAAAATAAACACACATATATATTTATATG [CACACA_site440],6.29
19,CCATTTGATAATAATGCACACCACATATATTTATAT [CACACA_site9002],10.1
20,TGTTTGCTTATGTGTTAAATATATATATATATATAT [TGCATGCA_negctrl_site218],9.25
21,TAAACATAAATATGCACACATATACATATATTCATA [CACACA_site2667],9.75
22,ATTATATATAAGAAGAGTACTGAATATGTGCAATAT [XGTACX_site4471],11.2
23,TTCCAAAAAGTTATTACACACATATGTGCACATATA [CACACA_site6465],11.2

row,Sequence,gcPBM binding intensity (ln)
1,TGGGTGTAGAACAATTGTACTTTGTAAAAATATAAG [XGTACX_site8464],6.59
2,CTCATAGTTGGGTGCACACAAAAAATTAAAAAAATA [CACACA_site3032],10.3
3,TAATATAATATATGCACACAAATATGTATTTATGTG [CACACA_site5210],10.1
4,ACATAAAATTGGAGCAAACACACAAGGTTGAAATTA [CACACA_site505],7.16
5,TTTTTTTTTTATTTTGCACACTTCTAATTTAGTTCT [CACACA_site5828],10.7
6,TTATATGCACTTTTTGCACACGTATGAATAACAAAA [CACACA_site1811],11.5
7,GAATAAATATTAAATGTGCACTTGAATAGATGTAAA,9.88
8,AAAATTTAATATAATGCACACATAAAAAAAAATTCA [CACACA_site8640],9.79
9,TTAATTATATTATGCACACACAATTGGAAAAAAAAT [CACACA_site1958],10.2
10,AAAAAAATAGTCTTCTTGCACTTTTTAATTTATTTT,6.7
11,TGAACTCATAGGAAAACACACATATGTGCAATATAT [CACACA_site6231],11.3
12,ATTTATTTATACAAAGTGCAATATTTTGTTAAAGTC [GTGCAC_site9618],8.15
13,CATATATAAATATGTATGCACTTTAACAAAATGTAT,7.25
14,TTTGTCTGCATACGCACACACGTGTACCATCTTATG [CACACA_site4784],7.89
15,TATTTATGCACGCGTGCACACACATATGAAAAAAGG [CACACA_site9090],10.9
16,TCATACATTTTCCTTGCACACATTTATAATTAATGT [CACACA_site614],8.95
17,TATTATAAAATATACACATGCAAAAACAAAATTTAC [TGCATGCA_site1051],7.03
18,AGTATAAATAAATCATAAACATATATATATATATAT [GTGCAC_negctrl_site356],9.35
19,ACATAAAATAAATATACACACATATGTATATATCAT [CACACA_site7424],6.52
20,TGTGTCAAATAATTAATGTCATATATATTTTGTATA [CACACA_negctrl_site1479],6.11
